Screening data as filed in PubChem.
Tgondii IFNg = T. gondii growth inhibition with IFN-gamma, primary screen, cell-based | Toxoplasma gondii growth in IFN-gamma-treated host cells; hits give low values | activity change, negative = inhibition, % (concentration not given with the values) | 3.8% of 69,000 active | AID 1259416, 2018; in the data active means activity change below about -70%, passing the limit was not always enough;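 further: host cells are HeLa cells infected with Toxoplasma gondii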
Numbers without * were called inactive; ! = not confirmed by another sample. The full list was thinned out, with hits kept by preference.

What do the screens show for `OC1(c2cccnc2)CCN(c2ncc(-c3cccs3)c(-c3cccnc3)n2)CC1`?
Tgondii IFNg: 70

How did CC(=O)[C@H]1CC[C@H]2[C@@H]3CCC4=CC(=O)CC[C@]4(C)[C@H]3CC[C@]12C do in these assays?
Tgondii IFNg: -88*

Results for COc1ccc(Cn2c(-c3ccncc3)n[nH]c2=O)cc1 ?
Tgondii IFNg: -4

Results for Cc1cc(C)cc(NC(=O)Cn2ncc3c(N4CCN(c5ccccc5)CC4)ncnc32)c1 ?
Tgondii IFNg: -11

How did Cc1ccc(F)cc1S(=O)(=O)N1CCC(c2nc(C(=O)N3CCCC3)c(C)o2)CC1 do in these assays?
Tgondii IFNg: -82*

How did O=C1CSC(c2ccccc2)N1Nc1nc(N2CCOCC2)nc(N2CCOCC2)n1 (configuration not stated) do in these assays?
Tgondii IFNg: -14

Results for O=C(c1cc2ccccc2[nH]1)N1CCC(CO)(CCCc2ccccc2)CC1 ?
Tgondii IFNg: 0

Results for C[C@H](CO)N1C[C@H](C)[C@H](CN(C)C(=O)[C@@H](Cc2ccccc2)N(C)C)OCc2ccccc2-c2c(n(C)c3ccccc23)C1=O ?
Tgondii IFNg: -72*

How did CN1CCC(n2cc(-c3ccnc(N)c3)c(-c3cccc(F)c3)n2)CC1 do in these assays?
Tgondii IFNg: -97*

Results for COc1ncccc1-c1nn(C)c2ccc(C)cc12 ?
Tgondii IFNg: 7

What do the screens show for `CCN(CC)CCNC(=O)c1ccccc1I`?
Tgondii IFNg: 12

What do the screens show for `Cn1ccc2c(-c3ccccc3C(N)=O)ccnc21`?
Tgondii IFNg: 8

What do the screens show for `Cc1noc(C)c1NC(=O)N(C)C[C@H]1OCCCC[C@@H](C)Oc2ccc(NC(=O)Nc3ccc(C(F)(F)F)cc3)cc2C(=O)N([C@@H](C)CO)C[C@H]1C`?
Tgondii IFNg: 294

How did COc1ccccc1-n1cc(C(=O)N2CCc3c(nc[nH]c3=O)C2)cn1 do in these assays?
Tgondii IFNg: 34

What do the screens show for `C(=C/c1nccc2c1[nH]c1ccccc12)/c1ccc2c(c1)OCO2`?
Tgondii IFNg: 133

How did COc1ccc2c(c1)NC1(CCN(C(=O)c3ccc(Br)o3)CC1)c1cccn1-2 do in these assays?
Tgondii IFNg: -79*

What do the screens show for `COC1CCCC(C(=O)N2CCC3(CC2)C(=O)Nc2ccc(-c4ccc(C(C)=O)cc4)cc23)C1` (configuration not stated)?
Tgondii IFNg: -86*

What do the screens show for `CC(C)C(=O)N1CCC2(CC1)Nc1ccc(Cl)cc1-n1cccc12`?
Tgondii IFNg: 45

Results for O=C1Cc2c([nH]c3ccc([N+](=O)[O-])cc23)-c2ccccc2N1 ?
Tgondii IFNg: -74*

How did CC1COC2(CCCN(C(=O)c3cnn4cccnc34)C2)C1 (configuration not stated) do in these assays?
Tgondii IFNg: 244

What do the screens show for `COc1ccc2[nH]c(=O)c(CN(C(=O)c3ccco3)C(C)C)cc2c1`?
Tgondii IFNg: 27

What do the screens show for `COCCCNC(=O)c1ccccc1C(=O)Nc1cc(C(F)(F)F)cc(C(F)(F)F)c1`?
Tgondii IFNg: 37

Results for CC1=C(C(=O)Nc2ccc(Cl)cc2)C2(CCN(Cc3ccccc3)CC2)OC1=O ?
Tgondii IFNg: -30

Results for CCCCNC(=O)CN(C)C(=O)c1cccc(-c2ccc(O)cc2)c1 ?
Tgondii IFNg: 2

How did Cc1ccc2c(c1C)-n1cccc1C1(CCN(C(=O)c3ccccc3Cl)CC1)N2 do in these assays?
Tgondii IFNg: 44

Results for C[C@@H]1CCCCO[C@H](CN(C)Cc2ccc(Cl)c(Cl)c2)[C@@H](C)CN([C@H](C)CO)C(=O)c2cc(NS(=O)(=O)c3cccs3)ccc2O1 ?
Tgondii IFNg: 106

What do the screens show for `COc1ccc(-c2[nH]c3ncccc3c2CN2CCC(O)(c3ccccc3C)CC2)cc1`?
Tgondii IFNg: -98*

Results for COc1cccc(CNC(=O)c2c(O)c3ccccc3n(-c3ccccc3)c2=O)c1 ?
Tgondii IFNg: -5

What do the screens show for `O=C(Cn1ncc2c(N3CCCC3)ncnc21)Nc1cccc(Cl)c1`?
Tgondii IFNg: -55

What do the screens show for `COCCc1ncc(CN2CCCC2c2cccc(F)c2)cn1` (configuration not stated)?
Tgondii IFNg: 8

What do the screens show for `CSc1ccc(C2c3[nH]c4ccccc4c3CCN2C(=O)c2ccccc2Cl)cc1` (configuration not stated)?
Tgondii IFNg: 89

How did O=C1c2c(O)ccc(O)c2C(=O)c2c(NCCNCCO)ccc(NCCNCCO)c21 do in these assays?
Tgondii IFNg: -88*

Results for COc1ccc(-c2nc3c(s2)CN(S(=O)(=O)c2cccc(Cl)c2)CC3)cc1 ?
Tgondii IFNg: 0

Results for Nc1cc(-c2ccc(C(=O)NCc3ccccc3)o2)c2cc[nH]c2n1 ?
Tgondii IFNg: 3

Results for CO[C@@H]1CN(C)C(=O)c2cc(NC(=O)c3cnccn3)ccc2OC[C@H](C)NC[C@H]1C ?
Tgondii IFNg: 10

What do the screens show for `Cc1nc(CN2C(=O)CCC3C2CCN3C(=O)c2ccco2)cs1` (configuration not stated)?
Tgondii IFNg: 0

How did COC(=O)CSC(=O)NC(=O)c1ccccc1Oc1ccc(Cl)cc1Cl do in these assays?
Tgondii IFNg: -92*

Results for CSc1cccc(NC(=S)NCc2ccc(F)cc2)c1 ?
Tgondii IFNg: 61

How did CCC(=O)Oc1ccc(C(=O)Nc2ccc([N+](=O)[O-])cc2)cc1 do in these assays?
Tgondii IFNg: 110

Results for CC(=O)O/N=C1/C(=O)N(Cc2cc(Cl)ccc2Cl)c2ccc(Cl)cc21 ?
Tgondii IFNg: -79*

How did O=C1CCC2(CCCO2)CCN1CCOCc1ccccc1 (configuration not stated) do in these assays?
Tgondii IFNg: 12

How did Cc1cccc(C2=NC3(CCN(CC(=O)Nc4ccc(F)cc4F)CC3)NC2=O)c1 do in these assays?
Tgondii IFNg: 23

Results for CC1(C)Oc2ccc3ccc(=O)oc3c2C(N2CCCCC2)C1O (configuration not stated) ?
Tgondii IFNg: -8

Results for CC(NC(=O)c1cc(-c2ccc(F)cc2)no1)c1nc2ccccc2n1C(C)C (configuration not stated) ?
Tgondii IFNg: -10

What do the screens show for `COc1ccc(-c2nnc(-c3nc(NC4CCCCC4)c4ccccc4n3)o2)cc1`?
Tgondii IFNg: -23

Results for COc1cccc(OC)c1C(=O)NCCc1sc(-c2cccc(F)c2)nc1C ?
Tgondii IFNg: 69

How did COc1cc(C(=O)N(C)CCOc2ccccc2OC)c2ccccc2n1 do in these assays?
Tgondii IFNg: -93*

How did COCCN1Cc2ccccc2C2(CCN(C(=O)c3ccco3)CC2)C1 do in these assays?
Tgondii IFNg: -4

What do the screens show for `CCC(=O)N1C[C@@H]2[C@H](c3ccccc31)[C@@H](CO)N2C(=O)CC1CC1`?
Tgondii IFNg: -6
